Records with an inconclusive call do not appear. Activity calls are given as the source filed them. Calls follow the shape of the dose curve; as a rule, active = well fitted curve in the direction sought with a large enough effect; inconclusive = small, poorly fitted or top-dose-only effect, or another doubt; inactive = no such curve, though single readings can be large; an effect the other way counts as inactive or inconclusive.

Test [1] is described as follows: OV-KATE Cancer Cell Toxicity qHTS against the NCATS CANVASS Library (AID 1347345). Also: potency is read from the fitted curve at half-maximal effect. A digest of the protocol:
(§1)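 Following a 4 h pre-incubation of 1000 seeded cells, compounds were pinned in an 11-pnt dilution series and left for 72 h; viability then came from CellTiter-Glo.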

Test [2] in a line: HPAF-II Cancer Cell Toxicity qHTS against the NCATS CANVASS Library (AID 1347346). Also: nearly all actives have a fitted effect of over 55% in size. Also: potency is read from the fitted curve at half-maximal effect. A digest of the protocol:
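HPAF-II cells were seeded at 1000 cells/well, allowed to settle for 4 h at 37 degrees C, then exposed to compounds in an 11-point series for 72 h. Viability was read by CellTiter-Glo luminescence.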
A general note: qHTS replaces the single test concentration by a dilution series.

A short description of test [3]: SW1088 Cancer Cell Toxicity qHTS against the NCATS CANVASS Library (AID 1347350). Also: nearly all actives have a fitted effect of over 75% in size. Also: potency is read from the fitted curve at half-maximal effect. The gist of the method: as §1
A short description of test [4]: U-118MG Cancer Cell Toxicity qHTS against the NCATS CANVASS Library (AID 1347351). Also: potency is read from the fitted curve at half-maximal effect. A digest of the protocol: as §1
The nature of test [5]: COV-362 Cancer Cell Toxicity qHTS against the NCATS CANVASS Library (AID 1347352). Also: potency is read from the fitted curve at half-maximal effect. A digest of the protocol:
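Cells were seeded at 1000 per well and allowed to settle 4 hours at 37 degrees C before pin transfer of compounds as an 11-point series. Viability was read by CellTiter-Glo luminescence after 72 hours' exposure.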

Test [6] in a line: A2780 Cisplatin Sensitive Ovarian Cancer Cell Toxicity qHTS against the NCATS CANVASS Library (AID 1347353). Also: nearly all actives have a fitted effect of over 60% in size. Also: potency is read from the fitted curve at half-maximal effect. The gist of the method:
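A2780 cisplatin-sensitive cells (750 per well) were seeded, left 4 h at 37 °C, then pin-dosed in an 11-point series. After 72 h at 37 °C/5% CO2, viability was measured as ATPLite luminescence.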

Test [7] in a line: KB-8-5-11 Cancer Cell Toxicity qHTS against the NCATS CANVASS Library (AID 1347364). Also: nearly all actives have a fitted effect of over 75% in size. Also: potency is read from the fitted curve at half-maximal effect. A digest of the protocol: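 KB-8-5-11 cells (500/well) in DMEM + 10% FBS were exposed to compounds in an 11-point qHTS series for 72 hr at 37C, 5% CO2. Viability was read by CellTiter-Glo luminescence.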
Test [8] can be described thus: MCF7 Cancer Cell Toxicity qHTS against the NCATS CANVASS Library (AID 1347369). Also: potency is read from the fitted curve at half-maximal effect. A digest of the protocol:
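Cytotoxicity was measured as CellTiterGlo luminescence (ATP) after 72 h at 37 °C. The cells were MCF7 at 500 per well, with an 11-point compound concentration series.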

Test [9] is described as follows: qHTS for ATAD5 Antagonist screened against the NCATS CANVASS Library (AID 1347370). Also: nearly all actives have a fitted effect of over 65% in size. Also: potency is read from the fitted curve at half-maximal effect. A digest of the protocol: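 HEK293T cells with a stably integrated ATAD5-controlled luciferase reporter were exposed to compounds (11-pt) alongside 10 uM 5-fluorouridine as ATAD5 stabilizer for 16hr at 37C. Viability was read by CellTiter-Fluor fluorescence, then ATAD5 by luminescence.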

Test [10] in a line: qHTS for Hypoxia signaling pathway (HIF-1) antagonists against the NCATS CANVASS Library (AID 1347374). Also: nearly all actives have a fitted effect of over 60% in size. Also: potency is read from the fitted curve at half-maximal effect. The gist of the method: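 HRE-bla ME-180 cells (2,000/well, 0.5% dialyzed FBS) were pre-incubated 5 h, then given an 11-point compound series plus CoCl2 (60 uM solution as added) for 17 h at 37C. CCF4 β-lactamase read (ex 405, em 460/530 nm) after 2 h at RT.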
Test [11] can be described thus: qHTS for Inflammasome Signaling Inhibitors: IL-1-beta AlphaLISA screen against the NCATS CANVASS Library (AID 1347379).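 Also: human THP-1 cells primed with LPS then triggered with ATP.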 A digest of the protocol:
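Human THP-1 cells were pretreated 1 hr at 37 °C with compounds (up to 57.5 uM final), then stimulated with LPS (250 ng/mL final) and ATP (1.25 mM final). Secreted IL-1B was read by AlphaLISA after 16 hr.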

A short description of test [12]: qHTS for Activators of p53 Stress Response Pathway screened against the NCATS CANVASS Library (AID 1347388). Also: potency is read from the fitted curve at half-maximal effect. The gist of the method:
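p53RE-bla HCT-116 cells (4000/well) were pre-incubated for 5 h, then treated with compound (11 points) for 16 h at 37C. After 2 h with CCF4, the 460/530 nm ratio gave reporter activation; CellTiter-Glo measured viability.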

The nature of test [13]: qHTS assay for small molecule disruptors of mitochondrial membrane potential screened against the NCATS CANVASS Library (AID 1347389). Also: nearly all actives have a fitted effect of over 60% in size. Also: potency is read from the fitted curve at half-maximal effect. A digest of the protocol: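 HepG2 cells (2,000/well) were plated overnight at 37C, exposed to compound for 1 hr at 37C/5% CO2, then loaded with Mito-MPS dye for 30 min. Depolarization was read as a drop in red (590 nm) to green (535 nm) fluorescence ratio.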

A short description of test [14]: Secretion counterscreen for inhibitors of the SERCaMP assay screened against the NCATS CANVASS Library (AID 1347390).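 Also: light from luciferase secreted into medium read as a measure of general secretion.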 Also: potency is read from the fitted curve at half-maximal effect. The gist of the method: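 Counterscreen for secretory-pathway interference: after 4 h attachment, SH-SY5Y-GLuc cells were exposed 20 hours to compounds (final 0.001 - 77 uM), then coelenterazine added and GLuc luminescence recorded; Brefeldin A served as control.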
For orientation: A counterscreen serves to expose hits that act by an unwanted route or on another target.

Test [15] in a line: qHTS for activators of Nrf2/ARE signaling pathway screened against the NCATS CANVASS Library (AID 1347391). Also: nearly all actives have a fitted effect of over 60% in size. Also: potency is read from the fitted curve at half-maximal effect. The gist of the method: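 ARE-bla HepG2 beta-lactamase reporter cells, 2000 cells/well, were preincubated 5 h, then exposed to compounds (11-point series) for 16 h at 37C. CCF4 fluorescence (ex 405, em 460/530 nm) after 2 h at room temperature.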
Test [16] is described as follows: Vero-766 cells viability qHTS against the NCATS CANVASS Library: Counterscreen for Zika virus inhibition assay (AID 1347394). The gist of the method:
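CellTiter Glo luminescence measured cytotoxicity after 72 h at 37C in uninfected Vero 766 cells, plated at 1000 cells/well. Compounds were applied in an 11-point series. Wells without cells defined 100% inhibition.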

Test [17] can be described thus: Viability qHTS for inhibitors of the SERCaMP assay screened against the NCATS CANVASS Library (AID 1347400). Also: nearly all actives have a fitted effect of over 70% in size. Also: potency is read from the fitted curve at half-maximal effect. A digest of the protocol: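 SH-SY5Y-GLuc SERCaMP MJH297-derived cells (1000 cells/well) were pre-incubated 4 h at 37C, then exposed to compounds for 48 h. Viability was read as CellTiter-Glo luminescence; bortezomib served as positive control.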
Test [18] has as its target Nuclear receptor subfamily 1 group I member 3 (Homo sapiens) (UniProt Q14994). The test can be described thus: qHTS for Constitutive Androstane Receptor (CAR) Antagonist screened against the NCATS CANVASS Library (AID 1347372). Also: potency is read from the fitted curve at half-maximal effect. A digest of the protocol: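 HepG2 cells stably carrying hCAR and CYP2B6-2.2kb luciferase reporter, 2500 cells/well, compound with 50 nM CITCO agonist for 24hr at 37C. ONE-Glo luminescence measured CAR activity; CellTiter-Fluor read viability.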

Nuclear receptor subfamily 1 group I member 3 (Homo sapiens), sequence (Q14994 whole entry, looked up): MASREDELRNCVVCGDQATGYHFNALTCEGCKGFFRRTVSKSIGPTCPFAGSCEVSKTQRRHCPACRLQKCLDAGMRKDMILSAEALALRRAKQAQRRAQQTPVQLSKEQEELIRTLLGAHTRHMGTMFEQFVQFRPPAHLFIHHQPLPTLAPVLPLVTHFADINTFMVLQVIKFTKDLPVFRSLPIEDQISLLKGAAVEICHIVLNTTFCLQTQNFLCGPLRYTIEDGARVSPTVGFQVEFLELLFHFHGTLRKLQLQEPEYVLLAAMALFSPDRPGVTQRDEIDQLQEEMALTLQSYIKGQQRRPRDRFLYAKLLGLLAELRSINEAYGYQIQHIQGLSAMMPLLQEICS

Turning to `C=C[C@]12C=CCN3CC[C@@]4(c5ccccc5NC(=O)[C@@H]4C1)[C@@H]32`, the Potency result in test [1], in [2], in [3], in [4], in test [5] and in [6] was “inactive” each time. Besides, the Potency entry in test [7], in test [8], in test [9], in test [10], in test [11] and in test [12] was “inactive” throughout. The Potency entry in [13], in [14], in [16] and in test [17] was “inactive” in each case. Besides, the Potency in test [15] was 20.9 µM (active).
For `CCCC[C@@H](C)/C=C1/CN2CCC[C@H]2[C@@](C)(O)[C@@H]1O`, the Potency result in test [1], in test [3], in test [4], in test [5], in test [6] and in test [7] was “inactive” each time. The Potency entry in test [8], in [9], in [18], in test [10], in test [11] and in test [12] was “inactive” throughout. The Potency result in test [13], in test [14], in test [16] and in test [17] was “inactive” throughout.
On to `CO[C@H]1C[C@H](O[C@H]2[C@@H](O)C[C@H](O[C@H]3CC[C@]4(C=O)[C@H]5CC[C@]6(C)C(C7=CC(=O)OC7)CC[C@]6(O)[C@@H]5CC[C@]4(O)C3)O[C@@H]2C)O[C@H](C)[C@H]1O[C@H]1C[C@@H](OC)[C@@H](O[C@@H]2O[C@H](CO)[C@@H](O)[C@H](O)[C@H]2O)[C@@H](C)O1` (stereo partly drawn), for which the Potency in test [1] was 265 nM (active); in test [2] it was 0.376 µM (active); in [4] it was 0.188 µM (active); in test [5], 374 nM (active); in [6] it was 0.0833 µM (active); in test [7], 0.166 µM (active). Moreover, the Potency in test [8] was 166 nM (active); in [9], 0.66 µM (active); in [18], 0.417 µM (active); in test [10], 0.118 µM (active); in [11], 1.53 µM (active); in test [14] it was 0.767 µM (active). Further, the Potency in [17] is 0.135 µM (active). In addition, the Potency entry in test [13] and in [15] was “inactive” throughout.
As for `CO[C@@]12c3c(C)cc(O)c4c(=O)occ(c34)C(=O)[C@@H]1[C@]13COC(=O)c4c(O)cc(C)c(c41)C(=O)[C@H]2[C@@H]3OC(C)=O`, the Potency result in test [1], in [4], in test [5], in [7], in test [8] and in test [9] was “inactive” each time. Besides, the Potency entry in [18], in [10], in test [11], in [12], in test [16] and in test [17] was “inactive” throughout. Also, the values for the Potency in test [3] and in test [13] were 18.8 µM (active) and 16.6 µM (active), respectively.
As to `C=CC(C)(C)[C@@]12C[C@H]3C(=O)N/C(=C/c4cnc[nH]4)C(=O)N3[C@@H]1Nc1ccccc12`, the Potency result in test [1], in test [2], in test [3], in test [4], in [5] and in [6] was “inactive” in each case. The Potency entry in test [7], in [8], in test [9], in [10], in test [11] and in [12] was “inactive” in each case. In addition, the Potency result in test [13], in test [14], in [16] and in [17] was “inactive” throughout. Besides, the Potency in test [18] is 20.9 µM (active).
As for `C[C@]12CC(O)C3[C@@H](CCC4C[C@@H](O)CC[C@@]43CO)[C@@]1(O)CC[C@@H]2C1=CC(=O)OC1` (stereo partly drawn), the Potency entry in [3], in [9], in test [13] and in test [15] was “inactive” in each case. Further, the Potency was 16.6 µM (active) in test [6]; 18.7 µM (active) in test [7]; 10.5 µM (active) in [18]; 9.41 µM (active) in test [10]; 13.5 µM (active) in [17].
In the case of `C/C=C1/CN2C3CC1C1=CCC(=O)N4c5ccccc5[C@@]3(C[C@@H]2C2=C[C@H]3C5CC6N(CC[C@@]67c6ccccc6N(C2=O)[C@@H]37)C/C5=C/C)[C@H]14` (stereo partly drawn), the Potency result in test [1] and in test [13] was “inactive” throughout. Besides, the Potency in test [2] is 18.8 µM (active); in test [3], 14.9 µM (active); in test [6] it was 13.2 µM (active); in test [7], 16.6 µM (active); in test [9] it was 14.8 µM (active); in test [11], 21.7 µM (active). Besides, the Potency in test [14] was 43.1 µM (active); in [15] it was 7.41 µM (active); in [17] it was 42.8 µM (active).
On to `COC1C(O)C(C)OC(OC2C(Oc3cccc4c(O)c5c(=O)oc6ccc(C)c7c(=O)oc(c34)c5c67)OC(C)C(O)C2O)C1O` (stereo not drawn), for which the Potency entry in [3], in [4] and in [15] was “inactive” throughout. Also, the Potency is 3.32 µM (active) in test [6]; 11.7 µM (active) in test [18]; 27.3 µM (active) in [11]; 10.5 µM (active) in test [12]; 30.5 µM (active) in test [14]; 34 µM (active) in [17].
For `C1=C2CCCN[C@H]2C2CC1[C@H]1CCCCN1C2` (stereo partly drawn), the Potency entry in test [1], in test [2], in [3], in test [4], in test [5] and in test [6] was “inactive” throughout. Moreover, the Potency result in [7], in [8], in [9], in test [18], in test [10] and in test [11] was “inactive” each time. Also, the Potency entry in test [12], in test [13], in [14], in test [15] and in test [16] was “inactive” each time.
On to `CC[C@H]1CN2CCc3c([nH]c4cccc(OC)c34)[C@@H]2C[C@@H]1/C(=C\OC)C(=O)OC`, for which the Potency entry in test [1], in test [2], in test [5], in test [7], in [8] and in test [9] was “inactive” throughout. Besides, the Potency entry in test [18], in test [10], in test [11], in [12], in test [16] and in [17] was “inactive” throughout. In test [4], the Potency was 18.8 µM (active).

The values are drawn from PubChem BioAssay (NCATS).
